Source: PubChem
IL2 activator: activators of IL-2 | IL-2 activation reporter assay, cell-based qHTS; stimulated with anti-CD3/CD4/CD28 beads; in transgenic mouse T cells | activation, % (series mostly up to about 46 µM) | 360,000 tested, 0.065% active | AID 652025; in the data active means activation above about 50%; inconclusive means mostly about 30% to 49%; further: 0% is about no effect
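Readout is EGFP and DsRed signal by fluorescent plate cytometry after 18 h at 37 degrees C. Transgenic mouse T cells (750/well) received compound for 60 min before bead stimulation (anti-CD3, anti-CD4, anti-CD28); memory T cells served as non-tolerant control.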
ALOX12 inh: ALOX12 (human) lipoxygenase inhibition; P18054; Potency, µM (series often up to 108 µM), without a hit: at the top dose activity change, negative = inhibition, actives largely listed as inhibitors; 580,000 tested, 1.1% active; purified 12hLO, xylenol orange hydroperoxide absorbance; further: potency means the concentration at half of the fitted maximal effect; on the % scale 0 is the no-effect control and ±100 the full control effect
Target sequence (P18054 whole entry, looked up): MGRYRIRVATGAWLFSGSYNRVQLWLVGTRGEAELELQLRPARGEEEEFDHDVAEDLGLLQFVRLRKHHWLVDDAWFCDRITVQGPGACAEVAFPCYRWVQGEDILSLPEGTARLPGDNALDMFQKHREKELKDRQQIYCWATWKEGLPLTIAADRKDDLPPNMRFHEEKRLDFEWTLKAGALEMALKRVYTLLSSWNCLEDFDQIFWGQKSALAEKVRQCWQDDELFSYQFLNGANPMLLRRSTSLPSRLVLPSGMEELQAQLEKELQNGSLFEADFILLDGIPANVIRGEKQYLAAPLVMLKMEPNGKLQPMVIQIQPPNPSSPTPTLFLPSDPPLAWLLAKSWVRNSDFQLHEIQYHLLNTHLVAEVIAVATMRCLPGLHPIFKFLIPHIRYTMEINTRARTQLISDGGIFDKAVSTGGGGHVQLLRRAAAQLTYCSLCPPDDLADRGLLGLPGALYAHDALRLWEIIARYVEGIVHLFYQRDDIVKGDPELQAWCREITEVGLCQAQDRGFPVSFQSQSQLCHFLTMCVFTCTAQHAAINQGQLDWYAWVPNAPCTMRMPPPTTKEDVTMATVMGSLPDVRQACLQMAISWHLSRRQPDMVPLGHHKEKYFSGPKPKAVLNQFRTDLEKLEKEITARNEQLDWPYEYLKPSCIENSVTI
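Hydroperoxide product was detected by ferrous iron/xylenol orange as the 573 to 405 nm absorbance ratio. Arachidonic acid at 40 uM (final) was turned over for 30 min at room temperature by 150 nM human 12hLO, pH 7.0 Hepes buffer, after 15 min compound preincubation.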
uPA generation: blocks generation of uPA at the cell surface | cell surface uPA generation assay, qHTS | Potency, µM (highest dose often 38.3 µM), inactives show at the highest dose activity change, negative = inhibition, hits mostly inhibitors | 330,000 tested, 0.31% active | AID 540303; active means well fitted inhibition curve with a large enough effect; inconclusive means small, poorly fitted or top-dose-only effect; inactive means no such curve, though single readings can be large or run the other way; tested in mouse RAW 264.7 cells; further: potency means the concentration at half of the fitted maximal effect; on the % scale 0 is the no-effect control and ±100 the full control effect; nearly all actives have a fitted effect of over 55% in size
a7 integrin act: activators of alpha7 integrin expression for muscular dystrophy; 350,000 tested, 0.064% active; AID 624291; alpha7betagal myoblasts, beta-gal FDG fluorescence, 48 h; Potency, µM (top dose mostly 38.3 µM), for inactives: top-dose activation, most hits filed as activators;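 further: potency means the concentration at half of the fitted maximal effect; 100% = response of the positive control SU9516; nearly all actives have a fitted effect of over 60% in size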
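alpha7betagal+/- myoblasts (passage 13, 250/well) treated 48 h at 37C with compounds at 1:260 dilution of DMSO stock. Lysed, then beta-galactosidase activity read as FDG fluorescence (ex 480/em 540) after 30 min, with pre-read for autofluorescence.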
Nrf2 ARE act: activators of Nrf2 (ARE) signaling. 410,000 tested, 0.31% active. Potency, µM (series often up to 46.1 µM), for inactives: top-dose activation, usual class: activators. AREc32 ARE-luciferase reporter (MCF7-derived line), luminescence, 24 h; further: potency means the concentration at half of the fitted maximal effect; % of control where 0% means no effect; nearly all actives have a fitted effect of over 65% in size
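ARE-driven firefly luciferase activity in AREc32 cells measured after a 24 hr compound exposure at 37 deg C, using Steady-Glo reagent and a 30 min room-temperature hold.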
An asterisk follows results filed as active; ? = inconclusive; nt = not tested or not shown; ! = a repeat was not active; [ ] = another dose, or the depositor's remark. Most compounds without a hit are left out; they make up all but 1.5% or so of the library. Unless noted, the call rests on the fitted dose curve; in most records, active means well fitted curve in the direction sought with a large enough effect; inconclusive means small, poorly fitted or top-dose-only effect, or another doubt; inactive means no such curve, though single readings can be large; an effect the other way counts as inactive or inconclusive.

SMILES | IL2 activator | ALOX12 inh | uPA generation | a7 integrin act | Nrf2 ARE act
CCN(c1ccccc1)S(=O)(=O)c1ccc(N2CCN(c3ccc(O)cc3)CC2)nc1 | 5 | 20µM* | -4% | -2% | 8%
Cc1ccc(C(=O)OCC(=O)N(C)c2ccccc2)c(C)c1 | -1 | 9% | 1% | 0% | 2%
S=C(NC(=NCc1ccccc1)c1ccccc1)Nc1ccccc1 | nt | 14µM* | nt | nt | nt
Cn1cc(CSc2nnc(COc3ccccc3Cl)n2C)cn1 | nt | -4% | nt | nt | nt
Nc1nc(N)nc(-c2cc(O)ccc2O)n1 | 0 | -4% | 3% | -9% | -2%
COc1ccc(/C=C/C(=O)c2ccc(C(=O)O)s2)cc1OC | nt | 5.6µM* | nt | nt | nt
Cc1ccc(Cl)cc1-n1ccc2c(cnc3nc(C(F)(F)F)nn32)c1=O | nt | 34% | nt | nt | nt
O=C(N/N=C/C(Cl)=C/c1ccccc1)c1cnccn1 | 0 | -3% | -9% | -52% | 11µM*
O=c1oc2ccccc2nc1/C=C(O)/C=C\c1ccccc1 | -3 | -3% | -15% | -38% | 16µM*
COc1ccc(N2CCN(CCC3Oc4cc([N+](=O)[O-])ccc4NC3=O)CC2)cc1 (configuration not stated) | -3 | 0% | 2% | 8.9µM* | 3%
COc1ccc(NC(=O)N[C@@H]2C=C[C@@H](c3c(C)nn(-c4ccc(C(C)C)cc4)c3C)C2)cc1 | nt | 1% | nt | nt | nt
O=C(C1=Cc2sc3c(c2CS1)CCCC3)N1CCC2(CC1)OCCO2 | nt | 35µM* | nt | nt | nt
C[C@]1(CO)[C@H]2Cc3sc(NC(=O)c4c(F)cccc4F)nc3[C@@H](CC(=O)NC3CC3)[C@]2(C)CC[C@H]1O | nt | 6% | nt | nt | nt
CCCCCCn1c(-c2cccs2)n[nH]c1=S | -1 | 28µM* | -7% | -14% | 0%
O=C(Nc1cccc(Cl)c1)Nc1nccs1 | -1 | -27% | 0% | -10% | 21%
CN1C(=O)/C(=C\c2ccc(OC(=O)c3ccco3)cc2)SC1=S | 8 | ? | -3% | 27% | 3%
Cc1cc(Sc2nnc(N)s2)c2ccccc2n1 | -4 | 3% | 3.2µM* | 14% | -5%
O=C1Nc2cc(C(=O)NCCN3CCCCCC3)ccc2S/C1=C/c1ccccc1F | -4 | 28µM* | nt | -64% | -5%
C/C=C(/C(=C/C)c1ccc(O)cc1)c1ccc(O)cc1 | 2 | 50µM*! | 30% | nt | 1%
Cn1nc(C(=O)OCC(=O)NC(=O)c2ccc(OC(F)F)cc2)c2ccccc2c1=O | nt | -14% | nt | nt | nt
CC1=NN(c2nc(-c3ccc(Cl)cc3)cs2)C(=O)C1 | 1 | 5.6µM* | 1% | 10% | 0%
Cc1cc(NS(=O)(=O)c2ccc(NC(=S)NC(=O)c3ccc(F)cc3)cc2)no1 | 2 | 25µM* | -2% | 1% | -2%
O=C(CSc1nc(-c2cccs2)nc2ccccc12)NCc1ccccc1 | nt | -6% | nt | nt | nt
COCCCn1c(=S)[nH]c2sc3c(c2c1=O)CCCS3 | -1 | 45µM* | -4% | -26% | 0%
CC(=O)N1CCN(c2nc(-c3ccco3)c3c(c2C#N)CC(C)(C)SC3)CC1 | -2 | 35µM*! | -3% | -36% | 0%
SMILES | IL2 activator | ALOX12 inh | uPA generation | a7 integrin act | Nrf2 ARE act
O=C(CCc1nc2ccc(Cl)cc2[nH]1)N1CCc2nc3cc(-c4ccccc4)[nH]n3c(=O)c2C1 | nt | -7% | nt | nt | nt
O=S1(=O)C=C(N2CCOCC2)c2ccccc21 | -3 | -9% | 1% | -42% | 13µM*
CCOc1ccccc1NC(=O)c1ncoc1-c1cccc(OC)c1 | nt | 4% | nt | nt | nt
Cn1cc(CNC(=O)C[C@@H]2C[C@H]3O[C@H](CNCc4ccccc4OC(F)(F)F)[C@@H](O)[C@H]3O2)cn1 | nt | 27% | nt | nt | nt
CCN(CC)c1ccc(SS(=O)(=O)O)cc1 | 0 | 25µM*! | -3% | 0% | 4%
COc1cc(F)cc(-c2ccc(COc3ccc4c(cnn4CCC(=O)O)c3)cc2)c1 | nt | 28µM* | nt | nt | nt
CC(C)(C)c1ccc(-c2cc(C[C@H]3CNCC[C@H]3CC(=O)NC3CCCCC3)no2)cc1 | nt | 32µM* | nt | nt | nt
Nc1c(Cl)cc(N=Nc2ccccc2)cc1Cl | 1 | -3% | -2% | -3% | 6.3µM*
Cn1c(CSc2nc3ccccc3s2)n[nH]c1=S | -2 | ? | -2% | 14% | 0%
COc1ccc(C(=O)COC(=O)CCc2ccc(-c3ccccc3)o2)cc1 | nt | 7.9µM* | nt | nt | nt
CC(C)(C)c1ccc(-c2cc(C[C@H]3CNCC[C@H]3CC(=O)O)no2)cc1 | nt | 20%[176 µM] | nt | nt | nt
